# From PubChem BioAssay (NCATS)
# Inconclusive results are not listed. A call without a number means that no potency is given here. A number with no mark means an inactive call. Calls of active or inactive are those of the source. The call rests on the fitted dose curve; in most records, active means well fitted cell-killing curve with a large enough effect; inconclusive means small, poorly fitted or top-dose-only effect, or effect the other way; inactive means flat fitted curve, though single readings scatter.
# Assays:
# Tov-21-G = assay: Primary qHTS to identify gynecologic anti-cancer compounds using libraries of approved drugs and bioactive compounds (AID 1345084); conditions: Gynecologic cancer cell panel viability, ATPlite luminescence, 48 h; series mostly up to 57.5 µM; further: nearly all actives have a fitted effect of over 55% in size
# How it was run: (§1)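 Five-point cytotoxicity, 48 h drug exposure at 37 C, 5% CO2, on cells seeded 16 h beforehand. ATP content read by ATPlite luminescence.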
# Tov112D = assay: as above; conditions: Gynecologic cancer cell panel viability, ATPlite luminescence, 48 h; series mostly up to 57.5 µM
# How it was run: as §1
# Potency means the concentration at half of the fitted maximal effect.
smiles,measurement,setting,value
C=CC(=O)N1CCCN(c2cc(NCCC(=O)O)nc(-c3ccccn3)n2)CC1,Potency,Tov-21-G,inactive
same,Potency,Tov112D,inactive
O=C(O)c1ccc(N2C(=O)/C(=C/c3ccc(-c4ccc([N+](=O)[O-])cc4)o3)C=C2c2ccccc2)cc1,Potency,Tov-21-G,inactive
same,Potency,Tov112D,inactive
CCOC(=O)CCNc1cc(N2CCc3ccccc3CC2)nc(-c2cccnc2)n1,Potency,Tov-21-G,inactive
same,Potency,Tov112D,inactive
COCc1c(Cl)ccc2c1CC[C@H]2c1ncc[nH]1,Potency,Tov-21-G,10 µM (active)
CC[C@@H](C)[C@@H]1OC2(C=C[C@H]1C)C[C@@H]1C[C@H](C/C=C(\C)[C@H](O[C@H]3C[C@H](OC)[C@H](O[C@H]4C[C@H](OC)[C@H](NC(C)=O)[C@H](C)O4)[C@H](C)O3)[C@H](C)/C=C/C=C3\CO[C@H]4[C@H](O)C(C)=C[C@@H](C(=O)O1)[C@@]34O)O2 (some centres undefined),Potency,Tov-21-G,inactive
same,Potency,Tov112D,inactive
O=C(c1c(F)ccc(NS(=O)(=O)N2CC[C@@H](F)C2)c1F)c1c[nH]c2ncc(-c3cnc(C4CC4)nc3)cc12,Potency,Tov-21-G,11.2 µM (active)
same,Potency,Tov112D,inactive
CO[C@@H]1CC(OC2CCC3(C)C(CCC45CCC(C6=CC(=O)OC6)C(C)(CCC43)C5=O)C2)O[C@H](C)[C@@H]1O[C@@H]1O[C@H](CO[C@@H]2O[C@H](CO)[C@@H](O)[C@H](O)[C@H]2O)[C@@H](O)[C@H](O)[C@H]1O (some centres undefined),Potency,Tov-21-G,3.16 µM (active)
same,Potency,Tov112D,2.82 µM (active)
CC(C)S(=O)(=O)NC[C@@H]1CC(c2ccc(N3CCCC3)c(F)c2)=NO1,Potency,Tov-21-G,inactive
same,Potency,Tov112D,inactive
CN(C)CCOC(C)(c1ccccc1)c1ccc(Cl)cc1 (centres undefined),Potency,Tov-21-G,inactive
same,Potency,Tov112D,inactive
C=CC(C)(O)CC[C@@H]1[C@@]2(C)CCCC(C)(C)C2CC[C@@]1(C)O (some centres undefined),Potency,Tov-21-G,inactive
same,Potency,Tov112D,inactive
Cc1ccc(NC(=O)N2CCN(c3nc(N)nc4sc(-c5cccnc5)nc34)CC2)cc1,Potency,Tov-21-G,inactive
same,Potency,Tov112D,inactive
C=C1C(=O)O[C@@H]2/C=C(\CO)CC/C=C(/C=O)C[C@H](O)[C@@H]12,Potency,Tov-21-G,28.2 µM (active)
same,Potency,Tov112D,inactive
CC(C)(O)c1ccc2c(c1)ncn2-c1cccc(-c2ccccc2C#N)c1,Potency,Tov-21-G,inactive
same,Potency,Tov112D,inactive
CC[C@@H](C)Nc1cc(C(=O)NC2CC3CCC(C2)N3c2ccc(C(=O)C3CC3)cn2)c(C)cc1C(N)=O (some centres undefined),Potency,Tov-21-G,0.398 µM (active)
Nc1nc(O)c(C2=C3C(=Nc4ccccc43)C(=O)NCC2)[nH]1,Potency,Tov-21-G,inactive
same,Potency,Tov112D,inactive
CCC(C)C(=O)O[C@H]1[C@H](O)[C@@]2(COC(C)=O)C(CC1(C)C)C1=CCC3[C@@]4(C)CC[C@H](O[C@@H]5O[C@H](C(=O)O)[C@@H](O)[C@H](O)[C@H]5O)[C@@](C)(CO)C4CC[C@@]3(C)[C@]1(C)C[C@@H]2O (some centres undefined),"activity change, negative = cytotoxicity",Tov-21-G,17.2% [at 11.6 µM]
same,"activity change, negative = cytotoxicity",Tov112D,6.69% [at 11.6 µM]
C=C1C(=O)O[C@H]2C3=C(C)CCC[C@]3(C)C(=O)C[C@@H]12,Potency,Tov-21-G,20 µM (active)
CCn1c(N)c(C(=O)NC)c(=O)c2ccc(C#CC(C)(O)COC)nc21 (centres undefined),Potency,Tov-21-G,inactive
same,Potency,Tov112D,inactive
C=CC(=O)N1CCC(Oc2cc3c(Nc4ccc(Cl)c(Cl)c4F)ncnc3cc2OC)CC1,Potency,Tov-21-G,25.1 µM (active)
Nc1nc2c(nc(Br)n2[C@@H]2O[C@@H]3COP(=O)(O)O[C@H]3[C@H]2O)c(=O)[nH]1,Potency,Tov-21-G,inactive
same,Potency,Tov112D,inactive
CN(C)C(=O)Nc1cccc(-c2ccc(N(C)C)cc2)c1,Potency,Tov-21-G,inactive
same,Potency,Tov112D,inactive
CCN1CCN(Cc2ccc(NC(=O)c3ccc(C)c(Oc4ncnc5[nH]c(C)cc45)c3)cc2C(F)(F)F)CC1,Potency,Tov-21-G,11.2 µM (active)
Cc1cc(F)ccc1[C@H]1C[C@@H](N2CCN3C(=O)CC[C@H]3C2)CCN1C(=O)N(C)[C@H](C)c1cc(C(F)(F)F)cc(C(F)(F)F)c1,Potency,Tov-21-G,inactive
same,Potency,Tov112D,inactive
CN(C)C(CCOc1cccc2ccccc12)c1ccccc1 (centres undefined),Potency,Tov-21-G,inactive
same,Potency,Tov112D,inactive
CCc1cc2c(cc1CC)CC(NCC(O)c1ccc(O)c3[nH]c(=O)ccc13)C2 (centres undefined),Potency,Tov-21-G,inactive
same,Potency,Tov112D,inactive
CC(C)(C)[C@H](NC(=O)c1ccc(N)c(Cl)c1)C(=O)N1CCC[C@H]1C(=O)N[C@H](C#N)CC(=O)O,Potency,Tov-21-G,inactive
same,Potency,Tov112D,inactive
Cc1ccc(-c2ncccn2)c(C(=O)N2C[C@H](COc3ccc(F)cn3)CC[C@H]2C)c1,Potency,Tov-21-G,inactive
same,Potency,Tov112D,inactive
CC(C)n1c(=O)c(C(=O)NC2CC3CCC(C2)N3C[C@@H](O)CN(C)S(C)(=O)=O)cc2ccccc21 (some centres undefined),Potency,Tov-21-G,inactive
same,Potency,Tov112D,inactive
CCCC(Nc1nc(-c2ccc(NC(=O)NCC)c(OC)c2)ncc1C)c1cccnc1 (centres undefined),Potency,Tov-21-G,0.316 µM (active)
same,Potency,Tov112D,0.158 µM (active)
CC(=O)Nc1cccc(Nc2ncnc(N3CCC(OCc4ccc(OC(F)(F)F)cc4)CC3)n2)c1C,Potency,Tov-21-G,inactive
same,Potency,Tov112D,inactive
Cc1cc(N2CCN(C(=O)Oc3ccc(-c4ccccc4)cn3)CC2)c2ccccc2n1,Potency,Tov-21-G,inactive
same,Potency,Tov112D,inactive
Fc1ccc2[nH]ccc2c1-c1nc(N2CCOCC2)c2sc(CN3CCN(CC4CC4)CC3)cc2n1,Potency,Tov-21-G,inactive
same,Potency,Tov112D,inactive
